From PubChem
Pf apPOL inh: Pf-apPOL inhibitors, biochemical, fluorescence; inhibition, % at 10 µM; AID 1794808, 2022; actives 0.25% (n = 210,000); Recombinant Pf-apPOL, molecular beacon fluorescence, 1.5 h; Plasmodium falciparum apicoplast DNA polymerase (apPOL)
mHTT CaM bind: mutant huntingtin-calmodulin interaction inhibitors – biochemical, AlphaScreen, primary screen. actives 3.6% (n = 190,000). P42858. inhibition, % at 15 µM. AlphaScreen His-mHTT/GST-CaM binding, luminescence;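 note: 0% = both proteins with DMSO and 100% = one protein alone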
The depositor's hits bear a star; . = not tested or not shown. Most compounds without a hit are left out; they make up all but 3.5% or so of the library. Cut-off read from the data, not from the text of the source: active = inhibition above about 50%; inactive = the rest.

SMILES	Pf apPOL inh	mHTT CaM bind
CN(C)c1ncccc1NC(=O)c1ccccc1	-4	5
OCCn1c(-c2ccc(F)cc2)csc1=Nc1ccc(F)cc1	-2	44
CCNc1cc(N2CCCC(CCC(=O)Nc3cc(C)ccc3OC)C2)ncn1 (stereo unspecified)	1	55*
CCCc1cc(-c2[nH]ncc2-c2ccc3c(c2)OCCCO3)c(O)cc1OC	-7	76*
CCNC(=O)N1CCOc2cc(C)ccc21	-8	3
COc1ccc(C(CCN2CCCC(C)C2)c2c(OC)cc(OC)c3c(-c4ccccc4)cc(=O)oc23)cc1 (stereo unspecified)	-3	100*
CCOc1ccc(C2C3=C(CCCC3=O)Nc3ncnn32)cc1 (stereo unspecified)	-1	-7
CCCC(=O)NC(c1ccccc1)c1ccccc1	3	-11
COc1ccc(-c2csc(Nc3ccc(S(N)(=O)=O)cc3)n2)cc1	-4	52*
CCOc1ccc(/C=C(\C#N)c2nc3ccc(C)cc3[nH]2)cc1	0	19
Cc1ccc(-n2ccnc(NC(=O)c3ccccn3)c2=O)cc1C	-16	89*
CCOc1ccc(C2=NC3(CCN(C)CC3)NC(c3cc(Cl)ccc3O)C2)cc1 (stereo unspecified)	0	9
N=C1S/C(=C\c2ccc(-c3ccc(Cl)cc3C(=O)O)o2)C(=O)N1c1nccs1	-2	75*
CCCCOc1ccc(C(=O)Nc2cccc(F)c2)cc1	4	-9
Cc1nc2ncccn2c1-c1csc(NCc2ccccc2)n1	-2	7
Fc1ccc(Cn2[nH]nnc2=S)cc1	-3	.
CN1CCN(C(=O)c2ccc3c(c2)CCC(=O)N3C)CC1	0	-7
COc1ccc(C2CC(c3ccccc3O)=NC3(CCN(C(C)=O)CC3)N2)cc1OC (stereo unspecified)	-3	51*
Cc1ccc(CNC(=O)c2cc(NC(=O)C(C)C)cc3nc(C)ccc23)cc1	28	19
O=C(CC1CC1)NC1CCc2[nH]c3ccc(Cl)cc3c2C1 (stereo unspecified)	2	88*
CCCCC[C@@H](C)N1C[C@H](COCc2ccccc2)Oc2cc(N3CC[C@@H](O)C3)ccc2S1(=O)=O	-8	58*
CCOC(=O)c1c[nH]c2cc(Cl)cc(Cl)c2c1=O	-30	.
O=C(C1CCN(Cc2ccccc2O)CC1)N(CCc1ccccc1)Cc1ccccc1	2	17
Cc1ccccc1OCC(=O)N1CCN(C2=CC3=NC(C)CN3C=N2)CC1 (stereo unspecified)	-6	91*
CC1=NN(C(=O)c2ccccc2Br)C(O)(c2ccccc2)C1 (stereo unspecified)	-3	1
SMILES	Pf apPOL inh	mHTT CaM bind
O=C1C(Br)=C(Br)C(=O)c2ccccc21	15	100*
COCCNC(=O)C1CCN(Cc2cc3ccccc3n2Cc2cccc(Cl)c2)CC1	0	91*
CC(C)NC1CCCc2c1[nH]c1ccc([N+](=O)[O-])cc21 (stereo unspecified)	-3	12
O=C1C(Nc2ccc(O)cc2)=CC(=NS(=O)(=O)c2ccc(Cl)cc2)c2ccccc21	0	98*
C[C@@H](c1ccccc1)N1C[C@H](COCc2ccccc2)Oc2cc(N3CC[C@H](N(C)C)C3)ccc2S1(=O)=O	-6	100*
C=CCSc1nnc2c(n1)OC(/C=C/c1ccco1)Nc1ccccc1-2 (stereo unspecified)	-8	30
COc1ccc2c(c1)c(=O)oc1cc3occ(-c4ccc(Cl)cc4)c3cc12	1	5
CC(C)CCNC(=O)N1CC2CCCN2c2ccccc21 (stereo unspecified)	-3	56*
COc1ccc(Cl)cc1S(=O)(=O)NCCC1CCN(C(=O)c2ccccc2)CC1	-3	77*
O=c1c([N+](=O)[O-])c(Cl)c2ccccc2n1-c1ccccc1	-2	100*
O=c1c2c3c(sc2nc2ccc(NCc4ccco4)nn12)CCCC3	-3	79*
Cn1cccc1CN(Cc1cccs1)C(=O)c1c(F)cccc1Cl	-4	0
COc1ccc(-c2n[nH]c(C)c2Oc2ccccc2)c(O)c1OC	-7	48
COc1cc2sc(C(=O)N(C)Cc3ccccc3)c(Cl)c2cc1OC	2	24
CCCCC(CC)C(=O)Nc1cc(OC)c(NC(=O)c2ccccc2)cc1OC (stereo unspecified)	-3	11
COc1ccccc1CCC(=O)N1CCC2(C1)Nc1cccnc1NC2=NC1CCCC1 (stereo unspecified)	2	17
CCNC(=O)c1csc(-c2ccc(OC(C)C)cc2)n1	-9	1
Cc1ccsc1C=C1C(=O)c2ccccc2C1=O	-3	50*
COc1ccccc1Nc1ncc(-c2cccs2)s1	0	25
COc1ccc(CCNS(=O)(=O)c2ccc(C)cc2)cc1OC	-5	-6
O=C(O)c1ccc(C2Nc3ccc(I)cc3C3C=CCC32)cc1 (stereo unspecified)	6	97*
COc1ccc(C(=O)COc2ccc3c(c2)OC(=Cc2cc(OC)ccc2OC)C3=O)cc1	-19	9
Cc1ccc(NC(=O)CN(C)S(=O)(=O)c2ccc3[nH]c4c(c3c2)CCCC4)cc1	0	48
Cc1cc(=O)[nH]c(-c2cnccn2)n1	-17	94*
COc1cccc(NC2=C(N3CCOCC3)C(=O)c3ccccc3C2=O)c1	14	38
SMILES	Pf apPOL inh	mHTT CaM bind
CCCc1nnsc1C(=O)NCC1CCN(C(=O)Oc2ccccc2)CC1	-13	-9
COc1cccc(N=Cc2ccc(O)c3c2OC(N)=C(C#N)C3c2ccccc2[N+](=O)[O-])c1 (stereo unspecified)	-4	95*
c1ccc(-n2ncc3c(NCc4cccs4)ncnc32)cc1	-2	1
CN1CCC2(CC1)Oc1ccc(Cl)cc1C1CC(c3ccc(Cl)cc3)=NN12 (stereo unspecified)	.	24
O=C(NC(Nc1ccccc1)C(Cl)(Cl)Cl)c1ccc(Cl)cc1 (stereo unspecified)	-2	16
Clc1ccc(CN2CCc3nc(N4CCOCC4)ncc3C2)cc1	0	4
O=C(Nc1ccc2c(c1)N(S(=O)(=O)c1ccc(F)cc1)CCC2)C1CC1	-1	-9
COc1ccc(C(CC(=O)N2CCOCC2)c2c(OC)cc(OC)c3c(-c4ccccc4)cc(=O)oc23)cc1 (stereo unspecified)	8	43
O=C(CN1CCN(S(=O)(=O)c2cc(Cl)ccc2Cl)CC1)Nc1ccc2c(c1)OCO2	-4	8
O=C(N/C(=C\c1cccs1)C(=O)N1CCCCC1)c1cccs1	-46	2
O=C(Cc1ccc([N+](=O)[O-])cc1)Nc1ccc2c(c1)OCCO2	-3	1
CCCC1CCc2c(sc(NC(=O)c3cccnc3)c2C(N)=O)C1 (stereo unspecified)	5	7
